Screening results as filed in PubChem.
Shown are actives, neighbours in structure and some others; about 19% of the full set was active somewhere.
Cycloheximide cs – Cycloheximide Counterscreen for Small Molecule Inhibitors of Shiga Toxin; cell reporter, cycloheximide protein synthesis inhibition counterscreen; max response, %; 300,000 compounds, 12% hits; AID 2314, 2010; in the data active = max response mostly above about 13%, no sharp cut-off; inactive = mostly below about 14%; also: read at 38.3 µM for the half of the compounds with a filed dose
LASV entry inh – qHTS for Inhibitors of binding or entry into cells for Lassa Virus | Lassa virus pseudotype entry inhibition, cell reporter | Potency, µM (highest dose often 37.9 µM), usual class: inhibitors | 300,000 compounds, 1.2% hits; calls by dose curve; tested in HEK293 cells; also: nearly all actives have a fitted effect of over 50% in size
Shiga inhibitor – A qHTS for Small Molecule Inhibitors of Shiga Toxin | inhibition, % at 38.7 µM | Vero cells, Shiga toxin protein synthesis inhibition reporter | 290,000 compounds, 9.2% hits; in the data active = inhibition mostly above about 28%, no sharp cut-off; inactive = mostly below about 43%
Marburg entry inh – qHTS for inhibitors of binding or entry into cells for Marburg Virus | Marburg virus pseudotyped entry inhibition, cell reporter | Potency, µM (top dose mostly 37.8 µM), most hits filed as inhibitors | 300,000 compounds, 1.8% hits | AID 540276, 2011; calls by dose curve; tested in HEK293 cells
Pf growth 48h – Primary qHTS for delayed death inhibitors of the malarial parasite plastid, 48 hour incubation. Potency, µM (top dose mostly 28.7 µM), most hits filed as inhibitors. 310,000 compounds, 5.9% hits. AID 504832, 2011. P. falciparum luciferase growth in erythrocytes, 48 h
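Here the parasites carry a stable luciferase gene and grow inside erythrocytes in Albumax-based RPMI medium with compound for one erythrocytic cycle. Activity is scored as loss of luminescent signal.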
Pf growth 96h – Primary qHTS for delayed death inhibitors of the malarial parasite plastid, 96 hour incubation; P. falciparum luciferase reporter growth, 96 h; Potency, µM (highest dose often 28.7 µM), usual class: inhibitors; 320,000 compounds, 6.9% hits; AID 504834, 2011
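P. falciparum expressing integrated firefly luciferase grown in erythrocytes (2% hematocrit, 0.05% parasitemia final) with compounds for 96 hours at 37 C, 5% CO2. Growth inhibition read as loss of luminescence after adding luciferase detection reagent.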
Large screens that a line does not name were inactive. Unless noted, calls follow the shape of the dose curve; as a rule, active = well fitted inhibition curve with a large enough effect; inconclusive = small, poorly fitted or top-dose-only effect, or another doubt; inactive = no such curve, though single readings can be large or run the other way.

Cc1ccc(NC(=O)c2ccc(-c3nn(C)c(=O)c4ccccc34)cc2)c(C)c1	Pf growth 96h 6.6µM (no result: Pf growth 48h)
CCCNc1ncnc2nc[nH]c12	none (no result: LASV entry inh, Marburg entry inh)
CCOc1ccc(C2C(C(=O)c3cccs3)=C(O)C(=O)N2CCN2CCOCC2)cc1 (stereo not given)	Cycloheximide cs 28, Shiga inhibitor 25 (no result: LASV entry inh, Marburg entry inh)
Cc1ccc2cc(-c3noc(C(C)(C)C)n3)c(=O)[nH]c2c1	Pf growth 48h inconclusive
O=C(NCc1ccc2c(c1)OCO2)C1COc2ccccc2O1 (stereo not given)	LASV entry inh inconclusive, Shiga inhibitor 34, Marburg entry inh inconclusive, Pf growth 96h inconclusive
COc1ccc(OC)c(NC(=O)CSc2ccc3nnc(-c4cccnc4)n3n2)c1	Pf growth 48h inconclusive, Pf growth 96h 12µM
Cc1ccc(OCC(=O)N(C)CC(=O)Nc2ccc(N3CCOCC3)cc2)cc1	none (no result: Cycloheximide cs, Shiga inhibitor)
COc1cccc(C2/C(=C(\O)c3ccc4c(c3)OCO4)C(=O)C(=O)N2CCN(C)C)c1OC (stereo not given)	none (no result: Pf growth 96h)
O=c1[nH]c(/C=C\c2cccnc2)c([N+](=O)[O-])c(=O)[nH]1	Pf growth 48h inconclusive
CCCn1c(NCc2ccccc2NS(=O)(=O)c2ccc(C)cc2)nc2ccccc21	LASV entry inh inconclusive, Marburg entry inh 6.3µM, Pf growth 48h inconclusive
O=[N+]([O-])c1cccnc1Oc1ccc(OCc2ccccc2)cc1	Cycloheximide cs 62.8, Shiga inhibitor 61.1 (no result: LASV entry inh, Marburg entry inh, Pf growth 48h)
CCCCN(C)S(=O)(=O)c1ccc(C(=O)Nc2nnc(CSC)o2)cc1	LASV entry inh inconclusive, Marburg entry inh inconclusive, Pf growth 48h inconclusive, Pf growth 96h 13µM
Cc1cnc(C(=O)Nc2ccc(F)c(F)c2)cn1	Cycloheximide cs 21, Shiga inhibitor 55
NC1CCN(c2cccc(Cl)n2)CC1	Marburg entry inh inconclusive (no result: Cycloheximide cs, Shiga inhibitor)
COc1cc2c(cc1OC)/C(=C/C(=O)c1cccc([N+](=O)[O-])c1)NCC2	LASV entry inh inconclusive, Marburg entry inh inconclusive, Pf growth 48h inconclusive, Pf growth 96h inconclusive
Cc1ccc2nc(NCC(=O)O)nc(-c3ccccc3)c2c1	none
CCCOc1ccc(OC(=O)c2sc3ncn(Cc4cccc(F)c4)c(=O)c3c2C)cc1	none (no result: Cycloheximide cs, Shiga inhibitor, Marburg entry inh, Pf growth 48h, Pf growth 96h)
C=CCC(C)(NCc1ccccc1)c1ccc(C)cc1 (stereo not given)	LASV entry inh inconclusive, Marburg entry inh inconclusive
O=c1c(O)cccc2cc(O)c(O)c(O)c12	Pf growth 96h inconclusive (no result: LASV entry inh, Marburg entry inh)
CC1CN(S(=O)(=O)c2ccc(C(=O)NC3CCCCC3)cc2)CC(C)O1 (stereo not given)	LASV entry inh inconclusive (no result: Cycloheximide cs, Shiga inhibitor, Pf growth 48h, Pf growth 96h)
Cc1cccc(NC(=O)c2ccc3ccccc3n2)c1C	Cycloheximide cs 22.9, LASV entry inh 10µM, Shiga inhibitor 185.9, Marburg entry inh inconclusive
CCN(Cc1ccccc1)S(=O)(=O)c1ccc(C(=O)Nc2nnc(C)o2)cc1	LASV entry inh inconclusive, Marburg entry inh inconclusive, Pf growth 48h 9.3µM, Pf growth 96h inconclusive
CN(C)c1ccc(P(=O)(OCc2ccccc2)C(O)c2ccccc2)cc1 (stereo not given)	Pf growth 48h 10µM, Pf growth 96h 2.3µM
CCN(CC)S(=O)(=O)N1CCC(C(=O)NCc2ccc3c(c2)OCO3)CC1	Pf growth 96h 2.6µM
CCOC(=O)N1CCN(Cc2nc3ccc([N+](=O)[O-])cc3c(=O)n2-c2ccc(OC)cc2OC)CC1	none (no result: Pf growth 48h)
CCN(CC)CCOC(=O)[C@@H](Cc1cccc2ccccc12)C[C@@H]1CCCO1	none (no result: Cycloheximide cs, LASV entry inh, Shiga inhibitor, Marburg entry inh)
Cc1ccc(S(=O)(=O)NC(=O)Nc2cc(C)on2)cc1	none
Nc1nc(CSc2ccccc2)nc(N2CCCCC2)n1	Cycloheximide cs 50.9, LASV entry inh inconclusive, Shiga inhibitor 138.3
Cc1ccc2c(c1)N(CC(=O)N1CCCCC1)C(=O)C(C)O2 (stereo not given)	Pf growth 96h 9.3µM
O=C(N/N=C/C(Cl)=C/c1ccccc1)c1cnccn1	Shiga inhibitor 57, Pf growth 48h inconclusive, Pf growth 96h inconclusive
CC(=O)Nc1ccc(NC(=S)NC(=O)/C=C/c2ccc(Cl)cc2)cc1	Marburg entry inh inconclusive
Cc1ccc(NC(=O)c2c(NC(=O)Cc3ccccc3)sc3c2CCCC3)cc1	none (no result: Marburg entry inh, Pf growth 48h, Pf growth 96h)
CC1(OC(=O)C2CCCC2)C(=O)C=C2C=C(c3ccsc3)N(CCc3c[nH]c4ccccc34)C=C2C1=O (stereo not given)	Pf growth 48h 9.3µM, Pf growth 96h 13µM (no result: LASV entry inh, Marburg entry inh)
c1ccc(-c2ccc(-c3csnn3)cc2)cc1	Cycloheximide cs 33, Shiga inhibitor 57
Cc1cc(C)cc(NC(=S)NC2CC3CCC(C2)N3Cc2ccco2)c1 (stereo not given)	LASV entry inh inconclusive, Marburg entry inh inconclusive, Pf growth 48h inconclusive, Pf growth 96h 2.3µM
O=C(NCc1ccco1)c1cccn2c(=O)c3cc4ccccc4cc3nc12	Cycloheximide cs 29.0, Pf growth 96h inconclusive (no result: LASV entry inh, Pf growth 48h)
CCN(CC)CCNC1=CC(=O)OC12CCCCC2	Pf growth 96h 15µM
Cc1nc(/C=C/c2ccccc2)[nH]c(=O)c1-c1ccccc1	Cycloheximide cs 33, LASV entry inh inconclusive, Shiga inhibitor 94, Marburg entry inh inconclusive
CCCCNC(=O)[C@H]1C[C@H]1[C@@H](O)[C@H](CO)NC(=O)[C@H](CC(C)C)NC(=O)OC(C)(C)C	none (no result: LASV entry inh, Marburg entry inh)
CC(C)(C)c1ccccc1OCCCCCNCCO	LASV entry inh inconclusive, Marburg entry inh inconclusive, Pf growth 48h 4.15µM
Cc1cccc(-c2nnc(-c3ccc(N)cc3)o2)c1	Cycloheximide cs 35.2, LASV entry inh inconclusive, Shiga inhibitor 75.4
CC(=O)Nc1ccc(-c2cc(-c3ccccc3)nc(-c3ccccc3)n2)cc1	Marburg entry inh inconclusive, Pf growth 48h inconclusive, Pf growth 96h 1.31µM
COc1ccc(OC)c(N=c2oc3c(OC)cccc3cc2C(=O)NCc2ccco2)c1	none
COc1ccc(CCNC(=O)c2sc3cc(C)ccc3c2Cl)cc1	LASV entry inh inconclusive, Pf growth 48h inconclusive
C/C(=N\NC(=O)c1ccc(O)cc1)c1ccc2c(c1)Nc1ccccc1S2	Marburg entry inh inconclusive, Pf growth 48h inconclusive, Pf growth 96h inconclusive
COc1ccc(C2(O)CN(c3ccccc3)C3=[N+]2CCS3)cc1OC (stereo not given)	none
O=C(Nc1nccs1)c1ccc2ccccc2n1	Cycloheximide cs 45.1, LASV entry inh 8.91µM, Shiga inhibitor 120.2, Marburg entry inh inconclusive
Cc1cnc(C(=O)Nc2cccc(-c3nnc4n3CCCCC4)c2)cn1	Pf growth 96h inconclusive
Cn1c(=O)c2c(nc(CN3CCC(Cc4ccccc4)CC3)n2CCN2CCOCC2)n(C)c1=O	LASV entry inh 10.3µM (no result: Pf growth 96h)
Cc1c(C)n(Cc2ccccc2)c2ncnc(NN)c12	Cycloheximide cs 14.8 (no result: LASV entry inh, Marburg entry inh)
O=C1N=C(N2CCOCC2)S/C1=C1\C(=O)N(Cc2ccccc2)c2ccc(Br)cc21	Pf growth 96h inconclusive (no result: LASV entry inh, Marburg entry inh)
COc1ccc(-c2nc3ccccn3c2NCc2ccc3c(c2)OCO3)cc1	Cycloheximide cs 22.3, Shiga inhibitor 49.4
Cc1ccc(/C=C2\Oc3c(ccc(O)c3CN3CCN(C)CC3)C2=O)cc1	Pf growth 48h inconclusive, Pf growth 96h inconclusive (no result: LASV entry inh, Marburg entry inh)
O=C(CSc1ccc2nnc(-c3ccccn3)n2n1)Nc1ccc(F)cc1	none (no result: LASV entry inh, Marburg entry inh)
Cc1ccsc1C(=O)N1CCN(c2ncccn2)CC1	none (no result: Cycloheximide cs, LASV entry inh, Shiga inhibitor, Marburg entry inh)
Cc1ccc(C)c(C(=O)Cn2ncc(Cl)c(Cl)c2=O)c1	LASV entry inh inconclusive, Marburg entry inh 10µM, Pf growth 48h inconclusive (no result: Pf growth 96h)
